Source: PubChem (National Center for Advancing Translational Sciences (NCATS))
Chronic BCR inh – chronic active BCR signaling inhibition | ABC-DLBCL IkBa-CBG/CBR reporter, luminescence ratio, 4 h | 340,000 compounds, 0.05% hits | AID 493014 | Potency, µM (doses to about 46.1 µM), usual class: inhibitors; active means well fitted inhibition curve with a large enough effect in the signal ratio, with a control signal flat, not every such curve was filed as active; inconclusive means small, poorly fitted or top-dose-only effect, or effect the other way, or a change in a side signal; the % refers to the signal ratio
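Compounds up to 46 uM were incubated four hours with TMD8 cells whose green CBG68 luciferase is fused to IkappaBalpha; red CBR luminescence normalised the signal, and concentration-effect curves were fitted to fusion, red and ratio data.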
D1 potentiator – human D1 dopamine receptor positive modulation; HEK293 TREx D1 cells, calcium flux, dopamine EC20 potentiation; P21728; potentiation, % at 10 µM; AID 504651; 360,000 compounds, 0.036% hits; in the data active means potentiation above about 30%
DRD3 agonist – activates the human D3 dopamine receptor. D3R DiscoveRx beta-arrestin cells, luminescence, 90 min. 410,000 compounds, 0.58% hits. max activation, %. AID 652048. P35462; in the data active means max activation above about 30%
Target sequence (P35462 whole entry, looked up): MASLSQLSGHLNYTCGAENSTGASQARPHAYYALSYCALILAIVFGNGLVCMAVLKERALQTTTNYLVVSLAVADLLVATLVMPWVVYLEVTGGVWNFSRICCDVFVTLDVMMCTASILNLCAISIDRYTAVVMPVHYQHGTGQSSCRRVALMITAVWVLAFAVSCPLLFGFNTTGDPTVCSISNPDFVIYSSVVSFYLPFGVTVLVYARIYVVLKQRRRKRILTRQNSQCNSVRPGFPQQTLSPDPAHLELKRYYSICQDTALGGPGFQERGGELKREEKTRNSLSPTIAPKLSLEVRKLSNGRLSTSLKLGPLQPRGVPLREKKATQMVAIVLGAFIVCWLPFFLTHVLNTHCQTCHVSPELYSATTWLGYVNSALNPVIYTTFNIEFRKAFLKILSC
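Agonist mode: compounds and dopamine controls were applied to plated cells for 90 min at 37 degrees C after an overnight attachment at 1500 cells/well. Luminescent read-out followed 30 - 60 minutes at room temperature with DiscoveRx detection reagent.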
DRD3 antagonist – D3 dopamine receptor (human) antagonism | D3R cells, DiscoveRx beta-arrestin luminescence, antagonist mode; hits give low values | max response, negative = inhibition, % | 360,000 compounds, 2.5% hits; in the data active means max response below about -50%; inconclusive means no clear call, values can overlap the other calls
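Cells plated overnight at 1500 cells/well, then exposed to library compounds with dopamine controls for 90 minutes at 37 degrees C. DiscoveRx reagent added for 30–60 minutes at room temperature; luminescence read, quantitative HTS format.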
D1 ag – agonists of human D1 dopamine receptor; P21728; HEK293 T-REx D1 cells, calcium flux, agonist mode; activation, % at 2 µM; 360,000 compounds, 1% hits; AID 504660; in the data active means activation above about 30%
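Inducible HEK293 T-REx D1 cells, force-coupled to calcium signalling, were plated at 4000 cells/well with tetracycline and held overnight at 30 C. After no-wash calcium dye loading, compound-evoked calcium rise over 180 s flagged agonists.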
D1 antagonist – antagonists of human D1 dopamine receptor; AID 504652; 360,000 compounds, 3.2% hits; HEK293 TREx D1 cells, calcium flux, dopamine EC80; hits give low values; activity change, negative = inhibition, % at 10 µM; in the data active means activity change below about -30%
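Compound effects on dopamine-evoked calcium signalling were measured in tetracycline-induced HEK293 Trex D1 cells. Dopamine at EC80 followed a 180 s compound pre-read, and fluorescence was tracked kinetically for 180 s more.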
A number is an active result; 0 = inactive; ? = inconclusive; - = not tested or not shown; ! = repeats disagree. A selection: hits, their analogues and other compounds. The true share with any hit is near 6%.

SMILES	Chronic BCR inh	D1 potentiator	DRD3 agonist	DRD3 antagonist	D1 ag	D1 antagonist
CCOC(=O)C1=C(C)N=C2c3ccccc3C(=O)C2C1c1ccc(Cl)cc1 (stereo not given)	0	0	0	?	0	0
COc1ccc(Nc2cc(C)c3c(O)cccc3n2)cc1	0	0	0	0	0	-33
COc1ccc(N(C(=O)c2ccco2)S(=O)(=O)c2cc(OC)ccc2OC)cc1	0	0	0	0	0	-35
O=C(Cn1nc(C(F)(F)F)c2c1CCCC2)NC1CCCC1	0	-	0	-55	-	-
COc1ccc(CCNc2ncnc3c2cnn3-c2cc(Cl)ccc2C)cc1	0	0	0	-	0	0
Cn1c(=O)c2c(ncn2CC(O)CNc2ccc(Cl)cc2)n(C)c1=O (stereo not given)	-	0	0	0	0	-36.6
COc1ccc(OCc2cccc(C(=O)Nn3cc([N+](=O)[O-])cn3)c2)cc1	?	0	0	-65.3	0	0
CCc1nc2c(OCCn3cccc3)cccn2c1N(C=O)Cc1ccccc1	-	-	45	0	-	-
COc1ccccc1C1CC(c2ccccc2)=NN1S(=O)(=O)c1ccccc1 (stereo not given)	0	0	0	0	0	-34.1
O=C(Oc1oc(-c2ccco2)nc1C=Nc1ccccc1)c1ccoc1	?	0	0	?	0	0
COc1ccc2cc(C(=O)N3CCN(Cc4ccc5c(c4)OCO5)CC3)[nH]c2c1	?	0	0	0	33	0
Cc1cccc(NC(=O)c2ccccc2O)c1C	?	0	0	0	0	-32
CC(=O)N1c2ccccc2C(=O)C1N1CCN(c2cc(Cl)ccc2C)CC1 (stereo not given)	-	0	0	-	0	0
O=C(NCc1ccccc1Cl)C1CCCN(c2ncnc3onc(-c4ccc(F)cc4)c23)C1 (stereo not given)	-	0	0	-	0	0
CCS(=O)(=O)c1ncc(Cl)c(C(=O)Nc2ccc(C)cc2)n1	?	0	0	-130	0	0
COc1ccccc1OCc1cc(C(=O)N2CCCC(OCc3cccnc3)C2)no1 (stereo not given)	0	0	0	0	0	-36.3
COc1ccccc1NC(=O)CC(c1ccc(OC(C)C)cc1)c1ccccc1OC (stereo not given)	0	0	47	0	0	0
COc1ccccc1NC(=O)c1sc2nc(C)c(C(=O)Nc3ccc(C)cc3C)c(-c3ccc(Br)cc3)c2c1N	-	0	0	-	0	0
COc1ccc2cc3cc(C(=O)NCCCN4CCc5ccccc5C4)sc3nc2c1	0	0	0	-65.1	0	0
Brc1ccccc1CN1CCN(Cc2c[nH]c3ccccc23)CC1	-	-	0	-80	-	-
CCN1CCN(c2ncc3c(n2)CCN(Cc2ccc(OC(C)C)cc2)C3)CC1	-	0	0	-	0	-40
CCOc1ccc(C(C)NC(=O)Nc2ccc(F)cc2F)cc1 (stereo not given)	0	0	0	0	0	-77
O=C(c1ccco1)[C@@H]1[C@@H]2C(=O)N(c3ccc(Br)cc3)C(=O)[C@@H]2C2c3ccccc3C=CN21 (stereo not given in full)	?	0	0	-56.8	0	0
CCc1cccc(C)c1NC(=O)C1=C(C(=O)O)CCCC1	0	0	0	0	0	-82
COc1ccc(CC(=O)NCc2ccccc2)cc1	0	0	0	0	0	0
SMILES	Chronic BCR inh	D1 potentiator	DRD3 agonist	DRD3 antagonist	D1 ag	D1 antagonist
C[C@H]1O[C@@H](O[C@H]2CC[C@@]3(C)[C@H](CC[C@@H]4[C@@H]3C[C@@H](O)[C@]3(C)[C@@H](C5=CC(=O)OC5)CC[C@]43O)C2)C[C@H](O)[C@@H]1O[C@H]1C[C@H](O)[C@H](O[C@H]2C[C@H](O)[C@H](O[C@@H]3O[C@H](CO)[C@@H](O)[C@H](O)[C@H]3O)[C@@H](C)O2)[C@@H](C)O1	-	-	0	-	-	-
Cc1ccc(-n2cc(C(C)(C)C)[nH]c2=S)cc1	0	0	0	0	0	-46
COc1ccc(N2CCN(C(=O)c3cn(C4CCCCC4)c(=O)c4c3c3ccccc3n4C)CC2)cc1	-	0	0	-	0	0
CC(=O)Nc1cccc(-c2ccnc3c2CC(C(=O)Nc2ccc(C(C)C)cc2)O3)c1 (stereo not given)	-	-	0	0	-	-
CCc1nc2c(OCC3CCCCC3)cccn2c1N(C)C(=O)c1ccc(OC)cc1	-	-	0	?	-	-
CN(C)c1ccc(C=NN2C(=O)CSC2=S)c(Cl)c1	-	-	0	0	-	-
CCN(C(=O)c1cn(CC)c(=O)c2cc(OC)c(OC)cc12)c1ccccc1F	-	0	0	-	0	0
CCOC(=O)C1=CN(Cc2cccc(F)c2)S(=O)(=O)N(C)C1c1cccc(OC)c1 (stereo not given)	0	-	37	0	-	-
COc1ccc(NC(=O)NCCCN2CCN(c3cc(C)ccc3C)CC2)cc1	0	0	0	-108	0	0
CCCCN1C(=O)/C(=c2\sc3nc(=O)c(-c4ccccc4)nn3c2=O)c2ccccc21	?	0	0	-69	0	0
CCOC(=O)c1c(C)[nH]c(C)c1S(=O)(=O)N1CCCC(C(=O)N2CCN(c3cccc(C)c3C)CC2)C1 (stereo not given)	0	0	0	-	0	0
COC(=O)c1[nH]c2cc(OC)ccc2c1NC(=O)CCN1CCN(Cc2ccc3c(c2)OCO3)CC1	?	0	0	-81	0	-86
Nc1nonc1-n1nnc(C(=O)N/N=C/c2ccoc2)c1CSc1ccc(Cl)cc1	0	0	0	0	0	-40
CC1(C)CC(O)C(C)(C)N1O (stereo not given)	0	0	0	0	37	0
CCOc1ccccc1CNC(=O)c1cnc2sc(N3CCCC3)nn2c1=O	-	0	0	-	0	0
Oc1ccccc1C1CCCCC1c1ccccc1 (stereo not given)	?	0	0	0	0	-39
COc1ccc(C(=O)NCCSCc2ccccc2)cc1OC	?	0	0	-51	0	0
COC(=O)c1ccc(NC(=O)CSc2nc3ccc(OC)cc3[nH]2)cc1	-	0	0	-	0	-57
Cc1cccc(NC(=O)c2ccc3c(c2)OCCO3)c1	?	-	0	0	0	0
CC(C)c1ccc(-n2cnn(-c3ncccc3[N+](=O)[O-])c2=O)cc1	?	0	0	-83	0	0
CCCCCCN1CCN(C2CN(Cc3cn(Cc4cc(C)cc(C)c4)nn3)S(=O)(=O)C2)CC1 (stereo not given)	-	-	0	0	-	-
COc1ccc(C(CCNCc2ccc(N(C)C)cc2)C(C)C)cc1 (stereo not given)	?	0	0	0	0	0
Cc1nn(C(C)C(=O)NCC2CCCO2)c(=O)c2cc3occc3n12 (stereo not given)	-	0	0	0	0	-33
COc1ccc(OCc2cccc(C(=O)NN)c2)cc1	?	0	0	0	0	0
Cn1nnnc1SCC(=O)N1CCN(C(=O)c2ccco2)CC1	0	0	0	0	0	-38
Cn1c(C(=O)NCCN2CCCCCC2)cc2c(=O)n(C)c3ccccc3c21	?	0	0	0	0	0
c1ccc2c(c1)nc1n2CCN1CCN1CCCC1	0	0	0	-112	0	0
